The record followed here is PubChem BioAssay (NCI).

A short description of this assay: NCI Yeast Anticancer Drug Screen. Data for the mlh1 rad18 strain (AID 175). To be noted: S. cerevisiae mlh1 rad18 strain growth inhibition, stronger effect = higher value. As to the method:
Growth inhibition of yeast strains with defined genetic alterations is measured as a screen for potential anti-cancer activity. Selected strains with alterations in DNA damage repair or cell cycle control were exposed to compounds and growth inhibition was measured relative to vehicle treated controls. The strain used in this assay is mlh1 rad18

The mark [1] stands for this setting: at 5.0 µM (retest, dose inferred, filed as 0.5).
Where [2] appears, read: at 50.0 µM (retest, dose inferred, filed as 5.0).

Several values for one entry are separate records, joined by “and”; a condition that tells them apart may be missing. Identical values can stand only once. The panel holds about 79,000 compounds, 15% with a hit somewhere; the sample as a whole holds those more often. Unmarked numbers belong to inactive results. Activity calls are given as the source filed them. Rule as the data show it: active = growth inhibition above about 70%; inactive = the rest.

Take `CCOC(=O)OCCSCCOC(=O)OCC`: the growth inhibition under setting [1] was 0%, the growth inhibition under setting [2] was 47% and the growth inhibition (at 50.0 µM) is -9.65%.

As for `CCOC(=O)c1c(C)n(C)c2c1nnc1ccccc12`, the growth inhibition under setting [1] is 7%, the growth inhibition under setting [2] was 83% (active) and the growth inhibition (at 50.0 µM) was 57.1%.

Consider `Cc1cc(O)c(/C=N/c2nc(-c3cccc([N+](=O)[O-])c3)cs2)c(=O)o1`, for which the growth inhibition is, setting by setting: under setting [1], 54%; under setting [2], 99% (active); (at 50.0 µM) 63.6%.

Take `c1ccc(N=Nc2ccc3ccccc3c2)cc1`: the growth inhibition was 8% under setting [1], 10% under setting [2] and 21.8% (at 50.0 µM).

As to `CN(C)c1ccc(/C=C(\NC(=O)c2ccccc2)c2nc3ccccc3s2)cc1`, the growth inhibition reads like this: under setting [1], 27%; under setting [2], 96% (active); (at 50.0 µM) 97% (active).

For `CCOC(=O)/C(=C\c1cccc([N+](=O)[O-])c1)C(C)=O`, the growth inhibition was 41% under setting [1], 99% (active) under setting [2] and 92.3% (active) (at 50.0 µM).

Take `C=C(C)C(CC=C(C)C)Cc1c(O)cc(OC)c2c1OC(c1ccc(O)cc1O)C(O)C2=O` (stereo not given): the growth inhibition is, setting by setting: under setting [1], 24%; under setting [2], 23%; (at 50.0 µM) 85.3% (active).

Take `CC1CCC(C(O)(C(=O)O)C2CCC(C)CC2)CC1` (stereo not given): the growth inhibition by setting is: under setting [1], 15%; under setting [2], 23%; (at 50.0 µM) 49.7%.

As for `COC(=O)Cc1nc2ccccc2s1`, the growth inhibition was -2% under setting [1], 76% (active) under setting [2] and 99% (active) (at 50.0 µM).

In the case of `CCN(CC)CCCNc1cccc2ccc(OC)nc12`, the growth inhibition reads like this: under setting [1], 4%; under setting [2], 28%; (at 50.0 µM) 53.5%.

As for `COC(=O)c1nc(=S)[nH]c(C(=O)OC)c1C(=O)C(C)(C)C`, the growth inhibition is, setting by setting: under setting [1], 9%; under setting [2], 20%; (at 50.0 µM) 4.75%.

Turning to `CC(C)C1=CC2=CC(=O)C3C(C)(C)CCCC3(C)C2=C(O)C1=O` (stereo not given), the growth inhibition runs as follows: under setting [1], 96% (active); under setting [2], 90% (active); (at 50.0 µM) 87.5% (active).

For the compound `CN(C)C=Nc1c2ccccc2nc2ccccc12`, the growth inhibition is -8% under setting [1], 84% (active) under setting [2] and 76.3% (active) (at 50.0 µM).

For `O=C(CC(C(=O)O)C(c1ccccc1)[N+](=O)[O-])c1ccccc1` (stereo not given), where the note is “at 50.0 µM”, the growth inhibition was -2.55% and 22.1% and 32.6%.
